Only some compounds are listed: those with a hit (about 0.95% of all), similar ones and a draw of the others.
Giardia FBPA inh – qHTS Assay for Inhibitors of Fructose-1,6-bisphosphate Aldolase from Giardia Lamblia | A8B2U2 | AID 2451, 2010 | Potency, µM (highest dose often 59.6 µM), for the others: at the top dose activity, negative = inhibition, most hits filed as inhibitors | purified Giardia FBPA | 0.71% of 290,000 active; further: nearly all actives have a fitted effect of over 55% in size
Target sequence (A8B2U2 whole entry, looked up): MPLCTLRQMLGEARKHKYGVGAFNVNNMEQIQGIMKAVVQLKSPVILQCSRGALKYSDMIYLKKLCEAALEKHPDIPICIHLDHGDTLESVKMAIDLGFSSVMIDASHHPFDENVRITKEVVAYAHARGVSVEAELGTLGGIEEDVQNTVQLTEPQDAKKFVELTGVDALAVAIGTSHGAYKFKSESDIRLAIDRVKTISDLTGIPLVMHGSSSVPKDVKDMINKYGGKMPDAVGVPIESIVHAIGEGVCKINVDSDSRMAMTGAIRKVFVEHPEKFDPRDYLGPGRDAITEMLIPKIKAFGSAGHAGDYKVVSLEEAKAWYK
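Giardia FBPA (40 nM reagent) was preincubated 10 min at RT with compound (up to 57.5 uM final), then substrate plus GAPDH/TPI/NAD/arsenate coupling system with diaphorase/resazurin was added; resorufin fluorescence (525/598 nm) was read after 20 min.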
LmPK inh – qHTS Assay for Inhibitors of Leishmania Mexicana Pyruvate Kinase (LmPK); Q27686; purified LmPK, Kinase-Glo ATP luminescence, 1 h; Potency, µM (highest dose often 57.5 µM), for inactives: top-dose activity change, negative = inhibition, actives largely listed as inhibitors; 0.37% of 290,000 active
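0.1 nM LmPK, 0.5 mM PEP, 0.1 mM ADP; 50 mM imidazole pH 7.2, 7 mM MgCl2, 50 mM KCl; 1 h RT. Kinase-Glo luminescence readout, normalized to no-enzyme (full inhibition) and uninhibited wells.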
RE007 growth inh – qHTS Assay for Inhibitors of the HIV-1 protein Vpr | AID 651644, 2012 | 0.21% of 360,000 active | Potency, µM (top dose mostly 92.2 µM), for inactives: at the highest dose activity change, negative = less growth, usual class: inhibitors | S. pombe RE007 Vpr strain, BacTiter-Glo ATP luminescence, 24 h; active means well fitted falling curve with a large enough effect; inconclusive means small, poorly fitted or top-dose-only effect; inactive means no such curve, though single readings can be large or run the other way; further: nearly all actives have a fitted effect of over 50% in size
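Fission yeast RE007 carrying one integrated HIV-1 vpr copy, seeded at OD 0.01 in PMG+AL medium with 23 nL pinned compound. Grown 24 h at 30 degrees; viability read by BacTiter-Glo luminescence after 5 min.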
TbPYK inhibitor – qHTS of Trypanosoma Brucei Inhibitors. TbPYK enzyme, Kinase-Glo Plus ATP luminescence, 45 min. Potency, µM (series often up to 76.8 µM), inactives show at the top dose activity, negative = inhibition, hits mostly inhibitors. 0.12% of 410,000 active; further: nearly all actives have a fitted effect of over 50% in size
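Readout: single end-point luminescence (Kinase-Glo Plus, 10 min). Reaction conditions were TbPYK/substrate plus 130 uM ADP, 45 min at RT, pH 7.2 TEA buffer. No-enzyme wells served as controls, and data were normalized before concentration-response fitting.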
The depositor's hits bear a star; i = inactive; ? = inconclusive; · = not tested or not shown; [ ] = another dose, or the depositor's remark. Unless noted, the call rests on the fitted dose curve; in most records, active means well fitted curve in the direction sought with a large enough effect; inconclusive means small, poorly fitted or top-dose-only effect, or another doubt; inactive means no such curve, though single readings can be large; an effect the other way counts as inactive or inconclusive. On the % scale 0 is the no-effect control and ±100 the full control effect; potency means the concentration at half of the fitted maximal effect.

SMILES	Giardia FBPA inh	LmPK inh	RE007 growth inh	TbPYK inhibitor
C=CC1=C2C=C(C3CC3)N(CCCCO)C=C2C(=O)C(C)(OC(=O)c2ccco2)C1=O (stereo not given)	?	-9%[11.5 µM]	·	·
COc1cccc(C(=O)N2CCC(C(=O)Nc3cccc(Cl)c3)CC2)c1	·	·	·	0%
Cc1ccc(-c2nc(N)s[n+]2-c2ccccc2)cc1	?	32µM*	3%	?
CC1CCCN(C(=O)CSc2c3c(nc4cc(Cl)ccc24)CCCC3)C1 (stereo not given)	·	·	·	-1%
COc1ccc(-c2nc(SCC(=O)Nc3c(C)cc(C)cc3C)n[nH]2)cc1	·	·	·	5%
Cc1ccc(-n2c(Cc3ccccc3)n[nH]c2=S)cc1	6%	7.9µM*	7%	?
CNC[C@H](O)c1ccc(O)c(O)c1	18µM*	-6%	1%[18.4 µM]	-1%
CCOC(=O)C1CCN(C(=O)c2c(C)nn(-c3ccc(F)cc3)c2-n2cccc2)CC1	·	·	·	-4%
CC(S(=O)(=O)c1ccccc1)S(=O)(=O)c1ccccc1	·	·	-15%	4%
COc1ccc2nc(-c3ccccc3)[nH]c2c1	?	16µM*	?	-22%
Cc1ccc2nc(NC(=O)c3cccs3)sc2c1	-2%	?	-17%	3%
CCOc1ccc(CCNC(=O)c2cc3c(s2)-c2ccccc2OC3)cc1OCC	·	·	·	1%
COc1cccc(CN2CCN(Cc3ccccc3C(F)(F)F)CC2)c1	?	-1%	1%	-3%
O=[N+]([O-])c1ccc(N2CCOCC2)c2cccnc12	-9%	2%	7%	2%
Cc1cccc(C)c1NC(=O)c1ccc([N+](=O)[O-])s1	9%	-2%	-7%	-24%
O=C(CCN1CCOCC1)c1ccc(Cl)cc1	3%	-9%	40µM*	0%
Cc1ccc2oc(-c3cccc(N)c3)nc2c1	-9%	-22%	32µM*	-12%
CCCc1cc(=O)n2[nH]c(NC(=O)c3ccc(C(C)(C)C)cc3)nc2n1	·	·	·	-11%
Cc1ccccc1OCC(=O)Nc1cccc(C(=O)OCc2cc(=O)n3c(C)csc3n2)c1	·	·	·	-7%
COc1ccc2c(c1)C(=O)[C@H](OC(=O)NS(=O)(=O)c1ccc(C)cc1)[C@@H](c1ccc(OC)c(Br)c1)O2	4%	·	·	·
COc1ccc2c(c1)c(C(=O)N/N=C/c1cccc(Br)c1)c(C)n2C	20µM*	2%	-12%	-6%
Cc1cc(=O)[nH]c(S/C=C/c2ccccc2)n1	-9%	13µM*	?	-4%
COc1ccc(-n2c(-c3cccc(F)c3)nc3c(cnn3-c3ccc(C)cc3)c2=O)cc1	·	·	·	1%
C[C@H](N)[C@H](O)c1ccc(O)c(O)c1	7.1µM*	·	·	·
COc1ccc(CCNC(=O)CN2C(=O)COc3ccccc32)cc1OC	·	·	·	-2%
SMILES	Giardia FBPA inh	LmPK inh	RE007 growth inh	TbPYK inhibitor
CN(C(=O)c1ccco1)c1nc2c(s1)CCCC2	-1%	25µM*	?	-18%
O=C1CC(Sc2nnc(-c3ccccc3O)o2)C(=O)N1c1ccccc1 (stereo not given)	2%	-3%	50µM*	-8%
Cc1cc(NC(=O)c2ccoc2C)no1	0%	18µM*	-6%	-19%
S=c1[nH]nc(-c2cccc3ccccc23)n1-c1cccnc1	-2%	13µM*	-14%	?
COc1ccc2c(c1)c(C(=O)N/N=C/c1cccc(O)c1)c(C)n2C	-13%	-3%	1%	-3%
OC(c1ccccc1)(c1nc(-c2cccc(C(F)(F)F)c2)cs1)C(F)(F)F (stereo not given)	·	·	28µM*	1%
CCOc1ccc(CNC(=O)CCCn2c(=O)c3cccn3c3cccnc32)cc1	·	·	·	-5%
CCN(CC)C1CC(=O)N(c2ccc(Br)cc2)C1=O (stereo not given)	-3%	0%	2µM*	7%
O=C(CCN1CCOCC1)c1ccc(Br)cc1	-6%	-3%	32µM*	-22%
CCOC(=O)c1c(C)[nH]c(CCC(=O)Nc2ccc(N(CC)CC)cc2C)c1C	·	·	·	-4%
O=C(CCN1CCCCC1)c1ccc2c(c1)OCCO2	4%	5%	i	2%
Cc1ccc(O)c(CO)n1	1%	-1%	-2%	-4%

Screening data: PubChem, National Center for Advancing Translational Sciences (NCATS)
